PubChem BioAssay AID744 (University of Pittsburgh Molecular Library Screening Center, 2007)
The other results are listed elsewhere or left out.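 The calls were made as follows: active = inhibition at or above 50% in each of two repeat confirmation tests; inconclusive = one repeat below 50% inhibition, the other above; inactive = both repeats at or below 50% inhibition.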

These compounds were tested against Serine/threonine-protein kinase PLK1 (Homo sapiens) (UniProt P53350) (assay: blockers of recombinant PLK1 peptide phosphorylation – biochemical, TR-FRET, duplicate runs, confirmation (AID 744;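 also: 0% = DMSO max control and 100% = H-89 kinase-blocked min control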)). Conditions: at 10 µM, active compounds read high.
Sequence of Serine/threonine-protein kinase PLK1 (Homo sapiens) (P53350 whole entry, looked up): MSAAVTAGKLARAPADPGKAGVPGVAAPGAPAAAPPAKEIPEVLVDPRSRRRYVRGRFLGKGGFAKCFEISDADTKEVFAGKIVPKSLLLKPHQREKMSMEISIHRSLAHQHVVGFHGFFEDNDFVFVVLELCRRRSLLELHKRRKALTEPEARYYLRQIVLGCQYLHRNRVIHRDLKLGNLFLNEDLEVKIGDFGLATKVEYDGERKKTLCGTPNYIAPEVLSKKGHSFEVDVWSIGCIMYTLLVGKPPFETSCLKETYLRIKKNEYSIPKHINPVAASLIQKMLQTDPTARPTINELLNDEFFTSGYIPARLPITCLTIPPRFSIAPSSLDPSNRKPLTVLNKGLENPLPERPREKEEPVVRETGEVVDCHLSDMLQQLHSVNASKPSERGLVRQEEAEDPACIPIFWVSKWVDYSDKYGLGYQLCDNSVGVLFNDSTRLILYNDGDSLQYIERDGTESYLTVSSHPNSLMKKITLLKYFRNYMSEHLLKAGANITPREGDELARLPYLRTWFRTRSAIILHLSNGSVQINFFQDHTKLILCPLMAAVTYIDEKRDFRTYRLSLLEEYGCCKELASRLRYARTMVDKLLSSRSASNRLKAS

inhibition, inactive:
Cc1ccnc(N2C(=O)c3ccccc3C2Nc2ccc3c(c2)OCCO3)c1 (stereo unspecified) -3.64%
CC1CSc2nnc(CCc3ccccc3)n21 (stereo unspecified) -11.1%
CC1CN(c2cc(=O)n(Cc3ccc(F)cc3)c(=O)[nH]2)CC(C)O1 (stereo unspecified) -5.99%
O=C(Nc1cccc(F)c1)c1ccc(S(=O)(=O)N2CCCC2)cc1 -12.1%
COc1ccc(-c2nc(CS(=O)CC(=O)NCc3cccnc3)c(C)o2)cc1OC (stereo unspecified) -2.97%
C[N+]1(CCNC(=O)/C=N/O)CCCCC1 -0.685%
